Our source for the survival values is PubChem BioAssay AID463173 (ICCB-Longwood Screening Facility, Harvard Medical School, 2010).

SMILES strings stand for the structures. The campaign covered roughly 52,000 compounds. About 4,300 (8.3%) were called active. Cut-off read from the data, not from the text of the source: active = survival mostly below about 52% (no sharp cut-off); inactive = mostly above about 56%. Only a selection was taken, and actives are over-represented in it overall.

The assay relates to DeltatarO mutant. Briefly: S. aureus survival, RN4220 and DeltatarO strains – OD600, teichoic acid synthesis inhibitors, primary screen (AID 463173). To be noted: S. aureus RN4220 wild type/DeltatarO growth, OD600, 18 h, stronger effect = lower value, screened at 18.75 µg/mL (by protocol).
With `CN(C)CCNC(=O)c1ccc(Cn2c(SCc3ccc(F)cc3)nc3cccnc32)cc1`, the survival is 131% (inactive).

For the compound `COc1ccc(C(=O)c2cn(Cc3ccccc3OC)c3cc4c(cc3c2=O)OCO4)cc1`, the survival was 95% (inactive). With `CCN1C(=O)c2ccccc2S(=O)(=O)c2ccc(C(=O)NCc3ccc(C)cc3)cc21`, the survival is 61% (inactive). `COc1ccccc1Nc1ncc(C(=O)Nc2ccc(OC)c(OC)c2)c2ccccc12`: the survival is 43% (active). For the compound `COc1ccc(-c2nc(C)c(CCNC(=O)C(=O)Nc3ccccc3F)s2)cc1`, the survival is 115% (inactive). For the compound `Cn1cnc2c(=O)oc3ccc(S(=O)(=O)N4CCN(c5cccc(C(F)(F)F)c5)CC4)cc3c21`, the survival was 108% (inactive). As for `COc1ccc(OC)c(C2C(C(N)=O)=C(C)Nc3nc(-c4cccc(Cl)c4)nn32)c1` (stereo unspecified), the survival is 113% (inactive). As for `O=C(Nc1ccc(C(=O)OCc2cc(=O)n3nc(C4CC4)sc3n2)cc1)c1cccc(F)c1`, the survival was 67% (inactive). For the compound `COc1ccc(-c2cn3nc(N4CCCC(C(=O)Nc5cc(C)ccc5C)C4)sc3n2)cc1` (stereo unspecified), the survival was 76% (inactive). `COc1ccc(CCNC(=O)c2ccc3c(c2)CCN3S(=O)(=O)c2ccccc2)cc1OC`: the survival was 88% (inactive). `Cc1cccc2nc(-c3ccccn3)c(Nc3ccc(F)cc3)n12`: the survival was -9% (active). The result for `CCOc1cc(C(=O)Nc2ccc3nc(N4CCN(C)CC4)cc(C)c3c2)cc(OCC)c1OCC` reads 137% (inactive); that for `O=c1ccnc(NCCc2ccccc2)[nH]1`, 104% (inactive); that for `O=C(OCc1cc(=O)n2nc(-c3cccs3)sc2n1)c1ccccc1Br`, 75% (inactive). The same measure for `NC(=O)c1c(NC(=O)CS(=O)(=O)c2ccc(Cl)cc2)sc2c1CCCCC2`: 82% (inactive); for `COc1cc(C)ccc1OCCSc1nc2ccc(NC(=O)c3ccccc3F)cc2s1`: 99% (inactive). With `Cc1ccc(S(=O)(=O)c2nc(-c3ccco3)oc2SCc2ccc(F)cc2)cc1`, the survival is 66% (inactive).

As for `CCOc1ccc(NC(=O)c2c(NCc3cc(OC)c(OC)cc3OC)sc3c2CCCC3)cc1`, the survival is 74% (inactive). The same measure for `Cc1cc2c(cc1NS(=O)(=O)c1ccc(NC(=O)CC(C)C)cc1)n(C)c(=O)c(=O)n2C`: 86% (inactive). The result for `CC(C)=CC(=O)Nc1nnc(Cc2ccccc2)s1` reads 55% (inactive); that for `COc1ccccc1NC(=O)C1=C(C)Nc2nnnn2C1c1ccc(C(F)(F)F)cc1` (stereo unspecified), 66% (inactive). The result for `COc1ccc(CN2CCc3nc(N4CCN(c5ccc(F)cc5)CC4)ncc3C2)c(OC)c1OC` reads 119% (inactive); that for `CCc1cccc(C)c1NC(=O)Cn1cc2c(n1)CCCCC2`, 90% (inactive).

For the compound `COC(=O)c1c(C)sc(-c2c(-c3ccc(F)cc3)[nH]c3[nH]c(=O)[nH]c(=O)c23)c1O`, the survival was 116% (inactive). Turning to `Cc1ccc(C(C)(C)C)c(OCC(=O)NCCc2nc3ccccc3[nH]2)c1`, the survival is 70% (inactive). Take `Cc1ccc(N(C)C(=O)c2sc3nc4n(c(=O)c3c2C)CCCC4)cc1C`: the survival was 64% (inactive).

As to `CC(=O)Nc1ccc(S(=O)(=O)NCc2ccc3c(c2)CCN3C(C)=O)cc1`, the survival is 89% (inactive). The same measure for `CC1CCc2c(sc3nnn(Cc4cccc(C(=O)OC(C)C)c4)c(=O)c23)C1` (stereo unspecified): 78% (inactive); for `Cc1ccc(NC(=O)C2Cc3ccccc3N2C(=O)c2ccccc2)cc1Cl` (stereo unspecified): 78% (inactive); for `Cc1ccc(S(=O)(=O)c2cnc(SC(C)C(=O)Nc3ccccc3)[nH]c2=O)cc1` (stereo unspecified): 71% (inactive). The result for `CC(NC(=O)C1CCN(S(=O)(=O)Cc2ccccc2)CC1)c1ccccc1` (stereo unspecified) reads 68% (inactive); that for `CNS(=O)(=O)c1cn(CC(=O)Nc2ccc(C)c(N(C)C)c2)cc1S(=O)(=O)NC`, 83% (inactive). The same measure for `CC(C)N(Cc1nc(-c2ccc(Cl)cc2)no1)C(=O)c1ccc(C(C)(C)C)cc1`: -1% (active); for `O=C(Cn1nc(C(F)(F)F)c2c1CCC2)Nc1ccc(Cl)cc1`: 54% (inactive); for `O=C(C1CC1)N1CCc2cc(Br)cc(S(=O)(=O)Nc3ccc(C(F)(F)F)cc3)c21`: 41% (active). On to `CCc1nn2c(-c3ccccc3OC)ccnc2c1-c1ccccc1`, for which the survival was 0% (active).

On to `Cc1cc(C)nc(-n2nc(C)c3c2N(Cc2ccccc2C)C(=O)CC3c2ccc(Cl)cc2)n1` (stereo unspecified), for which the survival is 72% (inactive). The result for `CCc1cccc(NC(=O)CN2c3ccccc3S(=O)(=O)c3ccccc32)c1` reads 72% (inactive); that for `Cc1ccc(C)c(Cn2c(=O)n(CCc3ccccc3)c(=O)c3c(C)c(C)sc32)c1`, 112% (inactive). The same measure for `COc1cccc(C(=O)Nc2ccccc2C(=O)OCc2cc(=O)n3nc(C4CC4)sc3n2)c1`: 65% (inactive). For `CCOC(=O)c1ccc(N2C(=O)c3[nH]nc(-c4ccc(C)cc4)c3C2c2cccc(F)c2)cc1` (stereo unspecified), the survival is 117% (inactive). The same measure for `O=C1N(Cc2ccccc2Cl)c2ccccc2C1(O)c1c[nH]c2ccccc12` (stereo unspecified): 64% (inactive). The same measure for `Cc1cccc(C(=O)n2nc(-c3cccnc3)nc2NCc2ccc(F)cc2)c1`: 54% (inactive). `N#CC(C(=O)c1ccc(F)cc1)c1nc2ccccc2[nH]1` (stereo unspecified): the survival is 86% (inactive).

As for `CCc1nn2c(=O)cc(COC(=O)c3ccccc3NC(=O)COc3ccccc3C)nc2s1`, the survival was 72% (inactive). As to `COC(=O)C1=CNC=C(C(=O)OC)C1c1ccc(Cl)cc1`, the survival is 88% (inactive). The same measure for `Cc1ccc(N2C(=O)c3n[nH]c(C)c3C2c2ccc(C(C)C)cc2)cc1` (stereo unspecified): 39% (active); for `O=C(CSc1nc2ccccc2n1Cc1ccc(F)c(Cl)c1)N1CCN(c2ccc(F)cc2)CC1`: 61% (inactive); for `O=C(c1ccccc1Cl)N1CCCC(c2nc3c(nnn3Cc3ccc(F)cc3F)c(=O)[nH]2)C1` (stereo unspecified): 56% (inactive).

For the compound `COc1ccccc1CNC(=O)CCCCn1c(=O)c2ccccc2n(Cc2ccccc2F)c1=O`, the survival was 93% (inactive). The result for `COc1ccc(C2C=C(c3ccc(Cl)cc3)Nc3nc(-c4ccc(Cl)cc4)nn32)cc1` (stereo unspecified) reads 38% (active); that for `CCN(CC)CCCNC(=O)C(=O)Nc1ccc2nc3n(c(=O)c2c1)CCCCC3`, 91% (inactive); that for `O=c1n(Cc2ccc([N+](=O)[O-])cc2)c2ccccc2c2nc(-c3ccccc3)nn12`, 129% (inactive). The same measure for `CCCn1c(=S)[nH]c2c1c(=O)[nH]c(=O)n2C`: 66% (inactive). In the case of `Cc1ccc(CCNC(=O)CSCc2nc(-c3ccc(C)cc3)oc2C)cc1`, the survival is 26% (active). Turning to `COc1cccc(CNC(=O)CCc2nc(-c3ccc(C)cc3)no2)c1`, the survival was 145% (inactive).

Turning to `CCOc1ccc(CNC(=O)CCC(=O)N2Cc3ccccc3Oc3ncccc32)cc1`, the survival is 32% (active). The result for `O=C(Nc1cnn(Cc2ccc(Cl)cc2Cl)c1)c1noc2c1CCc1ccccc1-2` reads 47% (active); that for `Cc1ccc(S(=O)(=O)c2nc(-c3ccccc3Cl)oc2N2CCCCCC2)cc1`, 25% (active). Take `Cc1csc2nc(COC(=O)c3cccc(NC(=O)c4cccc(Cl)c4)c3)cc(=O)n12`: the survival is 17% (active). Turning to `CCn1c(=O)n(CC)c2cc(N3CCCCC3)c(NC(=O)Nc3cc(C)cc(C)c3)cc21`, the survival was 100% (inactive). Regarding `O=C(COC(=O)c1ccco1)Nc1cccc2ccccc12`, the survival is 97% (inactive). The same measure for `Cc1ccc(Cn2c(=O)n(-c3cccc(C(F)(F)F)c3)c(=O)c3c(C)c(C)sc32)c(C)c1`: 97% (inactive); for `O=C(c1ccccc1)n1nnc2ccccc21`: 106% (inactive). The result for `CCS(=O)(=O)c1ncc(N(Cc2ccc(F)cc2)Cc2ccco2)c(C(=O)Nc2cc(C)ccc2C)n1` reads 58% (inactive); that for `Cc1nc2c(C(=O)NCc3ccccc3Cl)c[nH]n2c(=O)c1Cc1cccc(Cl)c1`, -16% (active); that for `CCN(CC)CCNC(=O)C(=O)NCC(c1cccnc1)N1CCN(c2ccccc2)CC1` (stereo unspecified), 100% (inactive).

Consider `CCc1ccc(OC(C)c2nc(-c3ccc(-n4cccc4)cc3)no2)cc1` (stereo unspecified), for which the survival was 48% (inactive). The result for `O=C(CCCn1c2ccccc2c(=O)c2ccccc21)Nc1ccc(F)cc1Cl` reads 51% (inactive); that for `Cc1cccc(CS(=O)(=O)c2ncc(Cl)c(C(=O)Nc3nc4ccc(F)cc4s3)n2)c1`, -1% (active); that for `Cc1ccc(-c2nc(CS(=O)CC(=O)NCc3ccccc3Cl)c(C)o2)cc1` (stereo unspecified), 54% (active). The result for `Cc1cccc(NC(=O)CSc2nc(C)c(Cc3ccccc3)c(=O)[nH]2)c1` reads 18% (active).

Take `Cc1ccc(OCCCSc2nc(-c3ccc(C(C)(C)C)cc3)nc3cc(=O)[nH]n23)cc1C`: the survival is 58% (inactive). The result for `Cc1ccc(-c2cnc(NCc3c(F)cccc3Cl)n2C)cc1` reads -4% (active); that for `CC(C)NS(=O)(=O)c1ccc2nc(NC(=O)c3cncc(Br)c3)sc2c1`, 87% (inactive); that for `COc1ccc(CNC(=O)c2ccc3nc(-c4ccc(F)cc4)c(-c4ccc(F)cc4)nc3c2)cc1`, 78% (inactive). Take `Cc1cccc(NS(=O)(=O)c2ccc(Cl)c(C(=O)Nc3ccccc3C)c2)c1`: the survival was 71% (inactive). The same measure for `O=C(Nc1cc(-c2nc3cc(Cl)ccc3o2)ccc1Cl)c1cccs1`: 59% (inactive); for `CN1/C(=C\C(=O)Nc2cccnc2)c2ccccc2CC1(C)C`: 65% (inactive).

In the case of `CCn1cc(C(=O)NC(C)c2ccccc2)c(=O)c2cc(S(=O)(=O)N3CCc4ccccc4C3)ccc21` (stereo unspecified), the survival is 80% (inactive). As to `Cn1c(/C(C#N)=C/C2CC=CCC2)nc2ccccc21` (stereo unspecified), the survival is 78% (inactive). `Cc1ccc(Cl)cc1N1CCN(c2ncnc3onc(C)c23)CC1`: the survival was 52% (active). In the case of `CC1CCCN(Cc2c(O)ccc3c(=O)c(Oc4ccccc4Cl)c(C(F)(F)F)oc23)C1` (stereo unspecified), the survival is 88% (inactive). As to `CCOC(=O)c1cccc(NC(=O)c2cc3cc4cc(OC)ccc4nc3s2)c1`, the survival was 76% (inactive). The result for `O=C1OC(C(=O)Nc2cccc(Br)c2)Cc2ccccc21` (stereo unspecified) reads 54% (inactive); that for `O=C(NCc1ccc2c(c1)OCO2)c1ccc2c(c1)N(Cc1cccc(Cl)c1)C(=O)c1ccccc1S2`, 84% (inactive); that for `CCCn1c2ccccc2c2cnn(CC(=O)NC(CCSC)C(=O)OC)c(=O)c21` (stereo unspecified), 124% (inactive). Regarding `Cc1ccc(/C=C/c2onc(C)c2S(=O)(=O)N2CCC(C(=O)N3CCN(c4ccccc4F)CC3)CC2)cc1`, the survival was 116% (inactive). The result for `Cc1ccc(-c2nc3cc(Cl)ccc3o2)cc1NC(=O)c1cc2ccccc2o1` reads 43% (active); that for `CN(Cc1ccccc1)c1ccc(-c2nc(-c3ccco3)no2)cc1[N+](=O)[O-]`, 52% (inactive). The result for `N#Cc1ccccc1CSc1nc(N)cc(N)n1` reads 106% (inactive).
